According to PubChem BioAssay (Tox21):
Several values for one entry are separate records, joined by “and”; a condition that tells them apart may be missing. Equal values may be shown once. Inconclusive results are not listed. Activity calls are given as the source filed them. Unless noted, calls come from the whole dose curve; as a rule, active = well fitted curve in the direction sought with a large enough effect in the repeat runs; inconclusive = weak or mixed curves; inactive = no such curve, though single readings can be large; an effect the other way counts as inactive or inconclusive.

Tests used:
[1] = qHTS assay to identify small molecule antagonists of the estrogen related receptor (ERR) signaling pathway from Tox21 library - cell viability counter screen (AID 1224834); note: nearly all actives have a fitted effect of over 30% in size; note: potency is the fitted concentration of half-maximal effect
Outline: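 Multiplexed viability counter screen in ERR cells: 17.5 h compound exposure at 37 C, CellTiter-Fluor added, 30 min at 37 C/5% CO2, fluorescence read.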

[2] = target: Luciferin 4-monooxygenase (Photinus pyralis) (UniProt P08659); assay: qHTS assay to identify small molecule inhibitors of firefly luciferase (AID 1224835); note: nearly all actives have a fitted effect of over 25% in size
Outline: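 Biochemical qHTS: compounds run as interplate titrations against purified firefly enzyme, with D-luciferin and ATP each at its KM concentration. Light output recorded by CCD imaging.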

[3] = qHTS assay to identify small molecule agonists of the constitutive androstane receptor (CAR) signaling pathway - cell viability counter screen (AID 1224836); note: nearly all actives have a fitted effect of over 45% in size
Outline: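 Double-stable HepG2 hepatoma cells (hCAR plus CYP2B6-2.2kb) are treated for 23 h at 37 C with test compounds in 15-point concentration series. PK11195 at 0.75 uM final is co-added. Cell viability is quantified by CellTiter-Fluor.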

[4] = qHTS assay to identify small molecule antagonists of the constitutive androstane receptor (CAR) signaling pathway - cell viability counter screen (AID 1224837); note: nearly all actives have a fitted effect of over 45% in size
Outline: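 Read-out: CellTiter-Fluor fluorescence after 23 hr at 37 C/5% CO2. Cells: HepG2 double-stable for hCAR and CYP2B6-2.2kb. Compounds tested at 15 concentrations in the presence of CITCO, final concentration 50 nM.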

[5] = target: Nuclear receptor subfamily 1 group I member 3 (Homo sapiens) (UniProt Q14994); assay: qHTS assay to identify small molecule antagonists of the constitutive androstane receptor (CAR) signaling pathway (AID 1224838);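 note: HepG2 cells stably expressing hCAR with CYP2B6 luciferase reporter stimulated by CITCO; nearly all actives have a fitted effect of over 40% in size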
Outline: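 Read-out: ONE-Glo luciferase luminescence after 30 min at room temperature. HepG2-CYP2B6-hCAR double-stable cells, compounds in 15-point titration plus 50 nM CITCO final, 24 h at 37 C/5% CO2.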

[6] = target: Nuclear receptor subfamily 1 group I member 3 (Homo sapiens) (UniProt Q14994); assay: qHTS assay to identify small molecule agonists of the constitutive androstane receptor (CAR) signaling pathway (AID 1224839);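 note: HepG2 cells stably carrying human CAR and a CYP2B6 luciferase reporter; nearly all actives have a fitted effect of over 15% in size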
Outline: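 Readout: firefly luciferase luminescence via ONE-Glo. System: HepG2 double-stable for hCAR and CYP2B6-2.2kb. Conditions: 15-point compound titration, PK11195 at 0.75 uM final, 24 h incubation.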

[7] = qHTS assay to identify small molecule antagonists of the estrogen related receptor signaling pathway with the pleiotropic PPARgamma coactivator (PGC) from Tox21 10K library - cell viability counter screen (AID 1224840; active = well fitted cell-killing curve with a large enough effect in the repeat runs, not every such curve was filed as active; note: nearly all actives have a fitted effect of over 40% in size)
Outline: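 Fluorescence read-out of CellTiter-Fluor viability reagent, added after cells had been exposed to compound in DMSO for 17.5 h at 37 C; 30 min development at 37 C/5% CO2. Cells: PGC/ERR line, 2,000/well.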

[8] = qHTS assay to identify small molecule antagonists of the estrogen related receptor signaling pathway with the pleiotropic PPARgamma coactivator (PGC) from Tox21 10K library (AID 1224841; call rule not given here; note: actives are mostly falling curves and most rising ones were filed inactive; nearly all actives have a fitted effect of over 50% in size)
Outline: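 Luminescence read-out (One-Glo luciferase reagent, 30 min at room temperature) from PGC/ERR cells exposed to DMSO-dissolved test compounds for 18 h at 37 C; cells, 2,000 per well, had been preincubated 6 h before compound transfer.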

[9] = qHTS assay to identify small molecule agonists of the estrogen related receptor signaling pathway with the pleiotropic PPARgamma coactivator (PGC) from Tox21 10K library (AID 1224842); note: nearly all actives have a fitted effect of over 15% in size
Outline: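 PGC/ERR reporter cell line, 2,000 cells per well, incubated 6 h at 37 C before 23 nL compound in DMSO was added. After 18 h at 37 C, One-Glo luminescence read following 30 min at room temperature.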

[10] = target: Thyrotropin receptor (Homo sapiens) (UniProt P16473); assay: qHTS assay to identify small molecule agonists of the thyroid stimulating hormone receptor (TSHR) signaling pathway (AID 1224843; calls by dose curve; note: nearly all actives have a fitted effect of over 45% in size)
Outline: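 Agonist-mode screen: TSHR HEK293 cells received test chemicals for half an hour at room temperature, then HTRF cAMP detection reagents for one hour prior to fluorescence measurement. Each chemical ran as a 15-concentration series, triplicated.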

[11] = qHTS assay to identify small molecule agonists of the hypoxia (HIF-1) signaling pathway - cell viability counter screen (AID 1224844; calls by dose curve; note: nearly all actives have a fitted effect of over 50% in size)
Outline: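 CellTiter-Glo luminescence read-out, 30 min RT, taken in the same wells as the beta-lactamase HRE reporter assay; HRE-bla ME-180 cells, 0.5% dialyzed FBS, 17 hr compound treatment at 37C, 5% CO2.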

[12] = qHTS assay to identify small molecule agonists of H2AX (AID 1224845; active = well fitted activation curve with a large enough effect in the signal ratio in the repeat runs, not every such curve was filed as active; the % refers to the signal ratio)
Outline: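 Wild-type CHO-K1 cells, plated overnight, exposed 3hr at 37C to 15 concentrations (0.76% DMSO final). Lysed, then HTRF anti-pH2AX (S139) cryptate and anti-H2AX-d2 antibodies, 24 hr room temperature; 665/620 nm emission read.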

[13] = qHTS assay to identify small molecule agonists of the hypoxia (HIF-1) signaling pathway (AID 1224846; active = well fitted activation curve with a large enough effect in the signal ratio in the repeat runs, not every such curve was filed as active; the % refers to the signal ratio)
Outline: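 Beta-lactamase FRET read-out (CCF4-AM substrate) from ME-180 cells carrying an HRE-driven bla reporter, after 17 hrs compound exposure at 37C/5% CO2. Cells were seeded at 2,000 per well in 0.5% dialyzed FBS medium and preincubated 5 hrs.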

[14] = qHTS assay to identify small molecule agonists of H2AX - cell viability counter screen (AID 1224847; calls by dose curve; note: top concentration of the series differs between compounds; nearly all actives have a fitted effect of over 30% in size)
Outline: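 For this counter screen, overnight-attached CHO-K1 cells received test compounds (15 concentrations, 0.76% DMSO final); 3 hr later at 37C, CellTiter-Glo reagent was added and luminescence recorded after 30 min at room temperature.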

[15] = qHTS assay to identify small molecule antagonists of the estrogen related receptor (ERR) signaling pathway from Tox21 library (AID 1224848); note: nearly all actives have a fitted effect of over 50% in size
Outline: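 Quantitative high-throughput format: ERR reporter cells (2,000/well) pre-incubated 6 h, treated 18 h at 37 C with compounds in DMSO alongside positive and negative controls, then read by ONE-Glo luminescence.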

[16] = qHTS assay to identify small molecule agonists of the estrogen related receptor (ERR) signaling pathway from Tox21 library (AID 1224849; calls by dose curve; note: nearly all actives have a fitted effect of over 15% in size); conditions: ERR reporter cell line, ONE-Glo luciferase, 18 h
Outline: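 Luminescence readout (ONE-Glo, 30 min RT) after 18 h compound exposure at 37 C of NTP-supplied ERR reporter cells; cells were plated 6 h before compound addition by pin tool.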

[17] = qHTS RealTime-Glo MT Cell Viability Assay in HepG2 cells - 24 hour (AID 1224867); note: nearly all actives have a fitted effect of over 50% in size
Outline: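 Compound treatment began 5 h after plating HepG2 cells (600/well) with NanoLuc luciferase and prosubstrate. Plates stayed at 37 C for 40 h; luminescence was captured at six time points, 0 h through 40 h.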

[18] = qHTS RealTime-Glo MT Cell Viability Assay in HEK293 cells - 32 hour (AID 1224868); note: nearly all actives have a fitted effect of over 50% in size; note: potency is the fitted concentration of half-maximal effect
Outline: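 Quantitative high-throughput screen of the Tox21 10K library in HEK293: cells and RealTime-Glo reagents plated together, compound added at 5 h, luminescence monitored through 40 h at 37 C.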

[19] = A CellTox Green Cytotoxicity Assay to monitor cytotoxicity in HEK293 cells - 0 hour (AID 1224869); note: nearly all actives have a fitted effect of over 50% in size
Outline: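 Read-out: fluorescence of a cell-impermeant cyanine dye staining DNA of dead cells, proportional to cytotoxicity. HEK293, 600 cells/well with reagent, compound (23 nL DMSO) added after 5 h; reads at 0, 8, 16, 24, 32, 40 h.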

[20] = qHTS RealTime-Glo MT Cell Viability Assay in HepG2 cells - 40 hour (AID 1224870); note: nearly all actives have a fitted effect of over 50% in size
Outline: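 HepG2 cells (600/well) mixed with RealTime-Glo MT reagent, settled 5 h at 37 C/5% CO2 before compound addition. Nonlytic NanoLuc luminescence from viable-cell prosubstrate reduction read repeatedly during 40 h treatment at 37 C.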
% is set by controls: 0 for no effect and ±100 for the full control effect.

Sequence of Nuclear receptor subfamily 1 group I member 3 (Homo sapiens) (Q14994 whole entry, looked up): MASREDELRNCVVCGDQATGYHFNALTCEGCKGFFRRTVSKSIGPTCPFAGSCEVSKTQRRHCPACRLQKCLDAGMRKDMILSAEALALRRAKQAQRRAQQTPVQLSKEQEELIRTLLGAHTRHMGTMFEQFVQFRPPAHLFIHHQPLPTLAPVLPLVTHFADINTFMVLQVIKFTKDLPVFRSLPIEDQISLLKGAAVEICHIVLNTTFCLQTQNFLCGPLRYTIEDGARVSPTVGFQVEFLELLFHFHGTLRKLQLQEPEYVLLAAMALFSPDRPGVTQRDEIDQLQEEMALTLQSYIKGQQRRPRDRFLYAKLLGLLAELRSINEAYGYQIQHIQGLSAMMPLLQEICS
Sequence of Thyrotropin receptor (Homo sapiens) (P16473 whole entry, looked up): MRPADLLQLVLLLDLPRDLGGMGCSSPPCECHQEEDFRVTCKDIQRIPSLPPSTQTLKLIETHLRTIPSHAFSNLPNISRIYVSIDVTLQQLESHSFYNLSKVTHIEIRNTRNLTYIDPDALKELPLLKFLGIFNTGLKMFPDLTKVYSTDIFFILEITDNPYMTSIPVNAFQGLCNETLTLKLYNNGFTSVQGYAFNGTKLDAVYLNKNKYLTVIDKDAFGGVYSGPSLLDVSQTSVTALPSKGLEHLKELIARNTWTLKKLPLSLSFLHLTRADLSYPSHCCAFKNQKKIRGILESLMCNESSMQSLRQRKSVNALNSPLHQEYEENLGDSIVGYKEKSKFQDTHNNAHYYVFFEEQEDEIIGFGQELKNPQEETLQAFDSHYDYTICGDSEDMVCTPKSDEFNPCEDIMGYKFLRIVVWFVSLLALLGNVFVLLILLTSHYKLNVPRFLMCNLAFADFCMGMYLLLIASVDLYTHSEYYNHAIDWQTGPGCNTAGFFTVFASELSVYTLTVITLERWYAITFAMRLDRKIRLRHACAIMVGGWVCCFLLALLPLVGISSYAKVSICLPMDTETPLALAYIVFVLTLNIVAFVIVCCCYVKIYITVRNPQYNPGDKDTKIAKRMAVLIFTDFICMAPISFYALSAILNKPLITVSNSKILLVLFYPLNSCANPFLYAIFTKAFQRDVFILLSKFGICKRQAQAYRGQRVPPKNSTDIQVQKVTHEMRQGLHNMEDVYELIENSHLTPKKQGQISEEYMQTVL
Sequence of Luciferin 4-monooxygenase (Photinus pyralis) (P08659 whole entry, looked up): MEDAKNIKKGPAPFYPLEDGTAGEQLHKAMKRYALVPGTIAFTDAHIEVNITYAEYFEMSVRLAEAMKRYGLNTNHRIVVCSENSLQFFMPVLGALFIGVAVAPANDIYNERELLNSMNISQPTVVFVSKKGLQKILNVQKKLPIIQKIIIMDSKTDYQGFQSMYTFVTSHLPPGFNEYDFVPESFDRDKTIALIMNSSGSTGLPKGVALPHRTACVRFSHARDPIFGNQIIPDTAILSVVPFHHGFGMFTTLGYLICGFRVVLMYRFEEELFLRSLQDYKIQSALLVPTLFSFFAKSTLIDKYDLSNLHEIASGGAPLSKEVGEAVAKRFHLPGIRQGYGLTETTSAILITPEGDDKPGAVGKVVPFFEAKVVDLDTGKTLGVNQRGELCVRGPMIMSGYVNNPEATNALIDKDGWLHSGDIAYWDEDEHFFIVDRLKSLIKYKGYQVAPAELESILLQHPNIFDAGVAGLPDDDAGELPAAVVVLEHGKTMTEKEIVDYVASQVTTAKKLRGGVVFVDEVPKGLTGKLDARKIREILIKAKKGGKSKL

CCC(CO)(CO)COCC(CC)(CO)CO
inactive: Potency [1] | Potency [2] | Potency [3] | Potency [4] | Potency [5] | Potency [6] | Potency [7] | Potency [8] | Potency [9] | Potency [10] | Potency [11] | Potency [12] | Potency [13] | Potency [14] | Potency [15] | activity change, positive = activation ([16]; at 92.4 µM (top of the series)) 6.39% | Potency [17] | Potency [18] | Potency [19] | Potency [20]

CCCCCCC(O)CCCCCCCCCCC(=O)O (stereo unspecified)
inactive: Potency [1] | Potency [2] | Potency [3] | Potency [4] | Potency [5] | Potency [6] | Potency [7] | Potency [8] | Potency [9] | Potency [10] | Potency [11] | Potency [12] | Potency [13] | Potency [14] | activity change, positive = activation ([16]; at 92.4 µM (top of the series)) -9.99% and -15.5% | Potency [17] | Potency [18] | Potency [19] | Potency [20]

CC(=O)O[C@]1(C(C)=O)CC[C@H]2[C@@H]3C[C@H](C)C4=CC(=O)CC[C@]4(C)[C@H]3CC[C@@]21C
active: Potency [1] 61.1 µM | Potency [18] 19.5 µM and 10.7 µM
inactive: Potency [2] | Potency [3] | Potency [4] | Potency [5] | Potency [6] | Potency [7] | Potency [10] | Potency [11] | Potency [12] | Potency [13] | Potency [14] | Potency [17] | Potency [19] | Potency [20]

C1COC(NC(C2CC2)C2CC2)=N1
inactive: Potency [1] | Potency [2] | Potency [3] | Potency [4] | Potency [5] | Potency [6] | Potency [7] | Potency [8] | Potency [9] | Potency [10] | Potency [12] | Potency [14] | Potency [15] | activity change, positive = activation ([16]; at 42.5 µM (top of the series)) -1.34% | Potency [17] | Potency [18] | Potency [19] | Potency [20]

Cc1cccc(O)c1C
inactive: Potency [1] | Potency [2] | Potency [3] | Potency [4] | Potency [5] | Potency [6] | Potency [7] | Potency [8] | Potency [9] | Potency [10] | Potency [11] | Potency [12] | Potency [13] | Potency [14] | Potency [15] | activity change, positive = activation ([16]; at 92.4 µM (top of the series)) 0.54% and 10.2% | Potency [17] | Potency [18] | Potency [19] | Potency [20]

CCn1cc(C(=O)O)c(=O)c2cc(F)c(N3CCNC(C)C3)c(F)c21 (stereo unspecified)
inactive: Potency [1] | Potency [2] | Potency [3] | Potency [4] | Potency [5] | Potency [6] | Potency [7] | Potency [8] | Potency [9] | Potency [10] | Potency [11] | Potency [12] | Potency [15] | activity change, positive = activation ([16]; at 42.5 µM (top of the series)) 3.97% | Potency [17] | Potency [19] | Potency [20]

c1cnc2cc3c(cc2n1)C1CNCC3C1
inactive: Potency [1] | Potency [2] | Potency [3] | Potency [4] | Potency [5] | Potency [6] | Potency [7] | Potency [8] | Potency [9] | Potency [12] | Potency [13] | Potency [14] | Potency [15] | activity change, positive = activation ([16]; at 42.5 µM (top of the series)) 1.11% | Potency [18] | Potency [19] | Potency [20]

CCN1CCCC1CNC(=O)c1cc(S(=O)(=O)CC)c(N)cc1OC (stereo unspecified)
inactive: Potency [1] | Potency [2] | Potency [3] | Potency [4] | Potency [5] | Potency [6] | Potency [7] | Potency [8] | Potency [9] | Potency [10] | Potency [11] | Potency [12] | Potency [13] | Potency [14] | Potency [15] | activity change, positive = activation ([16]; at 42.5 µM (top of the series)) 2.19% | Potency [17] | Potency [18] | Potency [19] | Potency [20]

Cc1cccc2n[nH]nc12
inactive: Potency [1] | Potency [2] | Potency [3] | Potency [4] | Potency [5] | Potency [6] | Potency [7] | Potency [8] | Potency [9] | Potency [10] | Potency [12] | Potency [15] | activity change, positive = activation ([16]; at 92.4 µM (top of the series)) 7.89% and -7.83% | Potency [17] | Potency [18] | Potency [19] | Potency [20]

CC(=O)CC(=O)Nc1ccc2[nH]c(=O)[nH]c2c1
inactive: Potency [1] | Potency [2] | Potency [3] | Potency [4] | Potency [5] | Potency [6] | Potency [7] | Potency [8] | Potency [9] | Potency [10] | Potency [12] | Potency [13] | Potency [14] | Potency [15] | activity change, positive = activation ([16]; at 92.4 µM (top of the series)) 4.73% | Potency [17] | Potency [18] | Potency [19] | Potency [20]

CC1=C(C=O)C(C)(C)CC=C1
inactive: Potency [1] | Potency [2] | Potency [3] | Potency [4] | Potency [5] | Potency [6] | Potency [7] | Potency [8] | Potency [9] | Potency [10] | Potency [11] | Potency [12] | Potency [13] | Potency [14] | Potency [15] | activity change, positive = activation ([16]; at 92.4 µM (top of the series)) 0.302% | Potency [17] | Potency [19] | Potency [20]

C#CC(C)(CC)OC(=O)c1ccccc1C(=O)O (stereo unspecified)
inactive: Potency [1] | Potency [2] | Potency [3] | Potency [4] | Potency [5] | Potency [6] | Potency [7] | Potency [8] | Potency [9] | Potency [10] | Potency [11] | Potency [12] | Potency [13] | Potency [14] | Potency [15] | activity change, positive = activation ([16]; at 42.5 µM (top of the series)) 0.513% | Potency [17] | Potency [19] | Potency [20]
